For five molecules, composite z-score, z-score and composite Z-score results are on record in PubChem BioAssay.

The subject of test [1] is Human papillomavirus type 1a protein E7 (residues 44-93). Kind of test: HPV1a E7 fragment binders on microarrays, primary screen, biochemical, small-molecule microarray, residues 44-93, 635 nm fluorescence (AID 1108).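 Note: E7 fragment applied at 1 µg/mL in TBST for 1 h at 4 C; score combines spot fluorescence with its signal to noise ratio.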 The settings on record: small-molecule microarray binding, fluorescence 635 nm; higher = more signal.
A short description of test [2]: modulators of HCV replicon luciferase signal, primary screen, HCV replication inhibitor project, Huh7 cells, luciferase reporter (AID 1109).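 Note: huh7 hepatoma cells harbouring a luciferase neomycin HCV replicon reporter; luciferase luminescence as measure of HCV replicon replication; test concentration not given here.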 The settings on record: 48 h, higher = more signal. On the technique in general: In antiviral work, replicon cells carry a viral genome segment that copies itself.
Test [3] concerns the target Left-right determination factor 2 (Homo sapiens) (UniProt O00292). Kind of test: LEFTY2 binders on small-molecule microarrays, primary screen, biochemical, small-molecule microarray, 635 nm fluorescence scan (AID 1110). The conditions noted are these: LEFTY2 binding, higher = more signal.
Test [4] concerns the target Calmodulin-1 (Homo sapiens) (UniProt P0DP23). Kind of test: CALM1 binders on microarrays, EGTA buffer, profiling panel, biochemical, small-molecule microarray, Cy5-labelled CALM1 (AID 1111).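 Note: labelled calmodulin applied in Tris saline Tween buffer holding calcium plus EGTA and DTT.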 The settings on record: Cy5-CALM1 binding fluorescence, higher = more signal.
For test [5] the target is unchanged. Kind of test: calcium-bound CALM1 binders on microarrays, profiling panel, artefact control for SMM control-protein annotation, biochemical, small-molecule microarray, Cy5-labelled CALM1, plus calcium (AID 1112).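 Note: score merges spot fluorescence with signal to noise from triplicate slides.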 The conditions noted are these: Cy5-CALM1 binding fluorescence, higher = more signal.
A short description of test [6]: small-molecule microarray binders of probe aWnt5a, primary screen, biochemical, biotinylated probe, 635/667 nm fluorescence (AID 1113).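 Note: score merges 667 nm fluorescence intensity with signal-to-noise per printed feature.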 The conditions noted are these: higher = more signal.
The nature of test [7]: small-molecule microarray binders of probe aShh, primary screen, biochemical, biotinylated probe, 635/667 nm fluorescence (AID 1114).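 Note: probe is biotin-labelled aShh protein from a stem cell growth factor screen; measures binding of labelled protein to compounds printed on the slide; score merges feature fluorescence at 667 nm with signal-to-noise.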 The conditions noted are these: higher = more signal.
A short description of test [8]: small-molecule microarray binders of probe aNog, primary screen, biochemical, biotinylated probe, 635/667 nm fluorescence (AID 1115).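 Note: probe is biotinylated aNog protein used at 0.15 µg/mL for 1 h at 4 C; z-score combines 667 nm fluorescence of each spot with its signal to noise.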 The conditions noted are these: higher = more signal.
Test [9] deals with Torsin-1A-interacting protein 1 (Homo sapiens) (UniProt Q5JTV8). Kind of test: LAP1 binders from COS7 cell lysate, primary screen, small-molecule microarray, 635/667 nm fluorescence (AID 1116). The settings on record: COS7-hLAP1 lysate binding, 635 nm fluorescence, higher = more signal.
Chain of Torsin-1A-interacting protein 1 (Homo sapiens) (Q5JTV8 whole entry, looked up): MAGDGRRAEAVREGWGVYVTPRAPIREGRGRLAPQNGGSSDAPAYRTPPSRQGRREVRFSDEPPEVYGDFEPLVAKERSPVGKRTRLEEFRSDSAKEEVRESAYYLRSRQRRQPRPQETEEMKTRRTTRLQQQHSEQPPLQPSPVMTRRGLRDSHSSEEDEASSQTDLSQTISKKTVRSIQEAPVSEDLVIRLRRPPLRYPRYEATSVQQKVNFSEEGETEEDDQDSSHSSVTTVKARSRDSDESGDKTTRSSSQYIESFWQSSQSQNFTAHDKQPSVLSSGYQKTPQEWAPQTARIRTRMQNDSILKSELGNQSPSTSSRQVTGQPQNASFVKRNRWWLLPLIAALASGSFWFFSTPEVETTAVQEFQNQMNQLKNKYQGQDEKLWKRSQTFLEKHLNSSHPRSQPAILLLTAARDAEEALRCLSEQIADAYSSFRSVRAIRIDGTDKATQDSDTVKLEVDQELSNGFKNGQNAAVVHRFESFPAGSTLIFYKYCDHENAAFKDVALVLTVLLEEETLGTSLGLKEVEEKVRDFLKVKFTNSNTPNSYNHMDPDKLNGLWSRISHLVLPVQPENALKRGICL
The target in test [10] is Alpha-bungarotoxin (Bungarus multicinctus) (UniProt P60615). Kind of test: alpha-bungarotoxin binders on microarray, profiling panel, artefact control for SMM control protein annotation, biochemical, small-molecule microarray, Alexa647 label, 635/667 nm fluorescence (AID 1117). The conditions noted are these: alpha-BTX-A647 binding fluorescence, higher = more signal.
Chain of Alpha-bungarotoxin (Bungarus multicinctus) (P60615 whole entry, looked up): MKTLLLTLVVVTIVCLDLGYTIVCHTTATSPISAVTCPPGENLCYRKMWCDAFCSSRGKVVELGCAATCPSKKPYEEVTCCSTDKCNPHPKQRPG
Another test concerns the target Albumin (Bos taurus) (UniProt P02769). Kind of test: bovine serum albumin binders on microarray, profiling panel, artefact control for SMM control protein annotation, biochemical, small-molecule microarray, Alexa647 label, 635/667 nm fluorescence (AID 1118).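 Note: score merges 667 nm emission intensity and signal-to-noise per printed compound spot.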 The settings on record: BSA-A647 binding, fluorescence 635 nm, higher = more signal.
A short description of test [11]: small-molecule microarray binders of probe aXIP, primary screen, biochemical, NeuroSMM set, 635/667 nm fluorescence (AID 1119).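 Note: probe is the protein aXip251-270 applied at 1 µg/mL to compound-printed slides; binding of probe to printed compounds measured as 667 nm fluorescence plus signal to noise.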 The settings on record: higher = more signal, called active from +8 up or from −8 down.
A short description of test [12]: small-molecule binders of probe aNOTCH3, primary screen, biochemical, small-molecule microarray, 635/667 nm fluorescence (AID 1120).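 Note: probe is a biotin-tagged antibody raised against NOTCH3 rather than NOTCH3 protein; score merges spot fluorescence near 667 nm with spot signal to noise.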 The conditions noted are these: higher = more signal.
Test [13] in a line: small-molecule binders of probe aNOTCH2, primary screen, biochemical, small-molecule microarray, 635/667 nm fluorescence (AID 1121).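 Note: score merges feature fluorescence read at 667 nm with its signal to noise.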 The settings on record: higher = more signal.
For test [14], the target named is Carbonic anhydrase 2 (Homo sapiens) (UniProt P00918). Kind of test: CAII small-molecule binders, profiling panel, biochemical, small-molecule microarray, Alexa647-labelled CAII (AID 1122). The settings on record: CAII-A647 binding fluorescence, higher = more signal.
A short description of test [15]: COS7 lysate on small-molecule microarray, probe aHis, 635 nm (AID 1123).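 Note: z-score combines 667nm fluorescence intensity with signal-to-noise per printed compound spot.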 The settings on record: COS7 cell lysate, fluorescence, higher = more signal.
Test [16] in a line: compound binding in COS7 lysate, probe aLAP1, primary screen, cell lysate, small-molecule microarray (AID 1124).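 Note: lysate comes from COS7 cells expressing LAP1 and is applied at 0.3 µg/mL; score merges spot fluorescence near 667 nm with signal-to-noise over triplicate slides.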 The settings on record: probe aLAP1, fluorescence, higher = more signal.
The next test relates to Sam68 (KHDRBS1). Kind of test: Sam68 small-molecule binders, primary screen, biochemical, small-molecule microarray, 635 nm fluorescence (AID 1125).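 Note: score merges 667 nm channel intensity with signal to noise over triplicate slides.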 The conditions noted are these: small-molecule microarray binding, higher = more signal.
In test [17] the test system is Chordin-like protein 2 (CHRDL2). Kind of test: CHRDL2 small-molecule binders, primary screen, biochemical, small-molecule microarray, 635 nm fluorescence (AID 1126).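 Note: printed compound slides probed with Chrdl2 protein at 4 µg/mL for 1 h at 4 C; score merges 667 nm emission intensity with signal to noise over three replicate slides.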 The conditions noted are these: small-molecule microarray binding, fluorescence 635 nm; higher = more signal.
Test [18] has as its target Concanavalin-A (Canavalia ensiformis) (UniProt P02866). Kind of test: ConA small-molecule binders, primary screen, artefact control for SMM control protein annotation, biochemical, small-molecule microarray, Alexa647 label, 635 nm (AID 1127).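 Note: z combines 667 nm emission intensity with signal-to-noise across three replicate slides.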 The settings on record: ConA-A647 binding fluorescence, higher = more signal.

Activity calls are given as the source filed them.

Chain of Left-right determination factor 2 (Homo sapiens) (O00292 whole entry, looked up): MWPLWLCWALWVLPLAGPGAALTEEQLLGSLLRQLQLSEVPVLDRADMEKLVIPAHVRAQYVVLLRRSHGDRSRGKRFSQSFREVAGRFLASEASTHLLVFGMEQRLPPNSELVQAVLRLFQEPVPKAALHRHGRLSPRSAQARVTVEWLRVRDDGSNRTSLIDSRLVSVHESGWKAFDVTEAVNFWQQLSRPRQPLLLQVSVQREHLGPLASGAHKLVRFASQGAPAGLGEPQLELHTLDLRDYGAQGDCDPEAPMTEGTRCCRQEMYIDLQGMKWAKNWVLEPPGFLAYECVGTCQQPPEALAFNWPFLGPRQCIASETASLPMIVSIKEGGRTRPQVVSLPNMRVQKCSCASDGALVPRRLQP
Chain of Concanavalin-A (Canavalia ensiformis) (P02866 whole entry, looked up): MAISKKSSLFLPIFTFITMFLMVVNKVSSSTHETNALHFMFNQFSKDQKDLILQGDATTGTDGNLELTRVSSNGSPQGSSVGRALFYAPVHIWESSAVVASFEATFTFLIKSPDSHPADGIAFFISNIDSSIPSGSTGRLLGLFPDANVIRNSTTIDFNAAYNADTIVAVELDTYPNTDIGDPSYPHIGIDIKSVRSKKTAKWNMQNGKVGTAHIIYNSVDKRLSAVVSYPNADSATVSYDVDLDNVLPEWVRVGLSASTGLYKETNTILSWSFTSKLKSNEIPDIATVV
Chain of Albumin (Bos taurus) (P02769 whole entry, looked up): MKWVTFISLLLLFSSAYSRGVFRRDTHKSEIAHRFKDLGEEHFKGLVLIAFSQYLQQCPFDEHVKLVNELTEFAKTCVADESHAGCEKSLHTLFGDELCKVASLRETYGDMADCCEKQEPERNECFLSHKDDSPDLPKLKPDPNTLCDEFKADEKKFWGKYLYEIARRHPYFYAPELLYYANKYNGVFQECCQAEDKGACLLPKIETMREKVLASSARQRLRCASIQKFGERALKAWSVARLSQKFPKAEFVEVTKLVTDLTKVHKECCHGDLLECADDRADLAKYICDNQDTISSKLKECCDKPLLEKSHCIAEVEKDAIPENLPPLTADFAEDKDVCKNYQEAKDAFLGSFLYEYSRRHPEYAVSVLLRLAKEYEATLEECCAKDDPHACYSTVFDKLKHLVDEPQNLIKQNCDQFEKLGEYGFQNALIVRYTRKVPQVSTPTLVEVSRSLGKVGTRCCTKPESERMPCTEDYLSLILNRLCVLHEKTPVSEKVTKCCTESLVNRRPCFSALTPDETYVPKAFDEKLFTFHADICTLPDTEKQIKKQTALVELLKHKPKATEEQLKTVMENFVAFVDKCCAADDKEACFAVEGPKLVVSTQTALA

Turning to `C=CCC(OC(C)=O)[C@@H]1[C@@H](N(Cc2cc3ccccc3o2)C(=O)c2ccc(-c3ccccc3)cc2)c2cc(OCCCO)ccc2N1C(=O)Cc1ccc(OC)cc1` (stereo not given in full), the composite z-score in test [1] is -0.401; in test [3], 0.0189; in test [4] it was -0.184; in test [5], 0.464; in test [6], -0.0758; in test [7], -0.335. The composite z-score is -0.216 in test [8]; -0.195 in [9]; -0.17 in test [10]; 0.0787 with Albumin (Bos taurus); -0.0189 in test [12]; -0.14 in test [13]. The composite z-score in [14] was -0.284; in [15], 0.401; in test [16], -0.237; with Sam68 (KHDRBS1) it was 0.0416; in test [17], 0.186; in [18], 0.444. Moreover, the z-score in test [2] is -1.46. In addition, the composite Z-score in test [11] was 0.443 (inactive).
For `CC(C)C(=C=CC[C@@H](O)c1cccc(OCCO)c1)C[C@@H](O)c1ccccn1`, the composite z-score in test [1] was 0.0406; in [3], -0.315; in test [4] it was -0.303; in test [5], -0.207; in test [6], -0.152; in test [7], -0.154. The composite z-score in test [8] was -0.104; in [9], 1.63; in [10], -0.142; with Albumin (Bos taurus) it was 0.0608; in [12] it was -0.0362; in test [13] it was -0.123. Also, the composite z-score in [14] is 0.26; in [15] it was -0.293; in test [16], 0.726; in the test on Sam68 (KHDRBS1), -0.228; in test [17], -0.377; in test [18], -0.155. Besides, the z-score in test [2] was -0.658. Further, the composite Z-score in test [11] is -0.259 (inactive).
Consider `CCOC(=O)C[C@H]1[C@H](OC(=O)c2cc3ccccc3oc2=O)[C@@H](NC(=O)c2ccc3ccccc3c2)c2cc(OCCCO)ccc2N1C(=O)Cc1ccc(OC)cc1`, for which the composite z-score was 1.16 in test [1]; 0.763 in test [3]; 0.31 in test [4]; -0.239 in test [5]; -0.0648 in test [6]; 0.0588 in [7]. Moreover, the composite z-score in test [8] is -0.0047; in test [9], 0.546; in [10] it was 0.259; in the test with Albumin (Bos taurus), 0.684; in test [12], -0.0377; in [13], -0.0131. Further, the composite z-score amounted to 0.265 in test [14]; 1.69 in [15]; 0.241 in test [16]; 0.692 with Sam68 (KHDRBS1); 0.453 in test [17]; 0.69 in test [18]. Further, the z-score in [2] was -1.6. Further, in test [11], the composite Z-score was -0.0384 (inactive).
`C=CCNC(=O)[C@H]1[C@@H]2C(=O)O[C@@H](c3ccccc3)[C@@H](c3ccccc3)N2[C@@H](c2ccc(OCCO)cc2)[C@]12C(=O)N(C(=O)OCCOC)c1ccc(C#Cc3ccc(OC)cc3)cc12`: the composite z-score in [1] is 1.4; in [3], 0.631; in [4], 0.512; in test [5], 0.14; in test [6], -0.0445; in test [7], 0.0976. In addition, the composite z-score in test [8] was 0.447; in [9], -0.0927; in test [10], 1.49; with Albumin (Bos taurus), 0.358; in [12], 0.154; in test [13], -0.0995. Besides, the composite z-score came out at 0.447 in [14]; 0.656 in [15]; 0.636 in [16]; 1.3 with Sam68 (KHDRBS1); 0.302 in [17]; 1.09 in test [18]. In addition, in [2], the z-score is -2.54. In addition, the composite Z-score in test [11] is -0.292 (inactive).
On to `C=C(/C(=C/C[C@@H](OC(=O)c1ccncc1)c1cccc(OCCO)c1)c1cnc2ccccc2c1)C(C)C`, for which the composite z-score was 1.08 in test [1]; 0.775 in test [3]; 0.0848 in test [4]; 0.11 in [5]; 0.0215 in test [6]; -0.0769 in test [7]. Moreover, the composite z-score is 0.419 in [8]; 1.37 in [9]; 2.57 in test [10]; 0.701 with Albumin (Bos taurus); 0.178 in test [12]; -0.0689 in test [13]. Besides, the composite z-score in [14] came out at 0.976; in test [15], 1.69; in test [16] it was 1.38; in the test with Sam68 (KHDRBS1), 1.21; in test [17], 1.24; in test [18] it was 1.2. In [2], the z-score was -1.96. Moreover, in test [11], the composite Z-score is 0.414 (inactive).
